This is part of a sample that, as a whole, favours compounds with a hit. Of some 83,000 tested, about 20% had one in any assay.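 Cells were grown in 96-well plates and exposed to the test compound at a single concentration for 48 hours; results are reported as percent growth, with values below 10 considered active.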 Unmarked numbers belong to inactive results. The source made the active and inactive calls.

The assay has as its system HL-60(TB) leukemia. As to the kind of experiment: NCI-60 one-dose screen, 48 h (100 = growth as untreated, 0 = no growth, -100 = all killed). Particulars: 10 µM unless noted.
With `O=C(O)c1cn(C2CC2)c2cc(N3CCN(Cc4c(O)ccc5ccccc45)CC3)c(F)cc2c1=O`, the growth is 71.6%. In the case of `COc1ccc2c(c1)C(=O)c1c-2c(=O)n(CCCN(C)C)c2cc(OC)c(OC)cc12` it was 74.8%; in that of `COc1ccc2cc(-c3nc4ccccc4[nH]3)c(=O)oc2c1`, 81.2%.

As to `COc1ccc(Cn2cc3c(c2-c2ccc(OC)cc2)CCc2cnoc2-3)cc1`, the growth is -6.74% (active). To `CCC(CCCN1C(=O)c2ccccc2C1=O)Nc1cc(OC)cc2cccnc12` (configuration not stated) belongs 86.1%; to `CNC(=O)c1nn(C)c2c1C(C)(C)Cc1cnc(Nc3ccc(N4CCN(C)CC4)cc3)nc1-2`, -27% (active).

On to `C=C(C)[C@@H]1CC[C@]2(C(=O)NC(COC(=O)C(Cl)Cl)(COC(=O)C(Cl)Cl)COC(=O)C(Cl)Cl)CC[C@]3(C)[C@H](CC[C@@H]4[C@@]5(C)CC[C@H](OC(C)=O)C(C)(C)[C@@H]5CC[C@]43C)[C@@H]12`, for which the growth was 16.7%.

As to `CCN(C(=O)CN1CCN(c2cc3c(cc2F)c(=O)c(C(=O)O)cn3CC)CC1)c1nc(-c2ccccc2)cs1`, the growth is -39.2% (active).

`CCOC(=O)c1c(C)nc2c(c1N)CC(=O)N2Cc1cc(OC)c(OC)c(OC)c1`: the growth was 18.8%. To `O=C(/C=C/c1ccc([N+](=O)[O-])o1)NNC(=O)c1cc2ccccc2cc1O` belongs 1.21% (active); to `COC(=O)c1cc2c(/C=C3/NC(=S)NC3=O)coc2n1C`, 100%; to `CCN1C(=S)N(CC)C2C1NC(=S)N2/N=C/C=C/c1ccccc1` (configuration not stated), -22.2% (active).

On to `COc1ccc(/C=C/C(=O)c2cc3c(N)c(C(=O)Nc4ccccc4C)sc3nc2C)cc1`, for which the growth was 10.7%. Take `CN1CCN(c2ccc(Nc3ncc(C(N)=O)c(NCCCNC(=O)C4CCC4)n3)cc2)CC1`: the growth is -36.3% (active). As to `O=C1Nc2ccc(Br)cc2/C1=N\N=C/c1cn(Cc2ccccc2)c2ccccc12`, the growth was 84.4%.

Turning to `C=CCOC(=O)Nc1cccn([C@H](Cc2ccccc2)C(=O)NCCC(C)C)c1=O`, the growth is 95.1%.

`c1cc(OCCN2CCCC2)ccc1CNc1ccc2nc(CCC3CCCCC3)[nH]c2c1`: the growth is -4.69% (active). Turning to `COc1cc(NCC(C)(O)CN(CC(C)C)CC(C)C)c2nc(C)ccc2c1` (configuration not stated), the growth was 71.4%. For `FC(F)(F)c1cn(CC2CNC2)c2ncnc(Cl)c12`, the growth was 73.5%. `CCCCNCCCCCNc1cc(OC)cc2cccnc12`: the growth was 67.5%.

On to `N#Cc1nn(-c2ccccn2)c(N)c1C#N`, for which the growth is 96.1%. For the compound `Clc1cc(Cl)c2nc(-c3ccc(-c4ccc(/C=N/NC5=NCCN5)cc4)s3)cn2c1`, the growth is 98.4%. To `COc1ccc(-c2nc3sc(-c4ccccc4)c(-c4ccccc4)n3c2/C=C/c2ccc(F)cc2)cc1` belongs 105%; to `COCCN(C(=O)Cc1cccs1)C(C(=O)NCc1ccc(OC)cc1)c1ccc(C(C)C)cc1` (configuration not stated), 105%. In the case of `COc1cc(C2=NNC(c3ccc(N(C)C)cc3)C2)cc(OC)c1OC` (configuration not stated) it was -33.6% (active); in that of `COC(=O)[C@@H]1[C@H](O)[C@H](C)[C@H](O)[C@@](C)(O)/C=C\C=C(C)C(=O)Nc2c(C)c(OC(C)=O)c3c(c2O)C(=O)C(C)=C2OCOC(=C23)C(C)=C[C@@](C)(O)[C@H](O)[C@@H](C)[C@H]1OC(C)=O`, 71.2%; in that of `CCOC(=O)C(=Cc1ccc(-c2ccccc2)cc1)C(=O)OCC`, -10.6% (active). For the compound `O=C1c2cccc3cccc(c23)C(=O)N1N1C(=O)c2cccc3c(N4CCNCC4)ccc(c23)C1=O`, the growth was 64.7%. In the case of `CCCCn1c(C(=O)c2c[nH]c3ccccc23)n[nH]c1=S` it was 90.8%. For the compound `CCCCCCCC/C=C/CCCCCCCC1=NCC[N+]1(CCO)CCO`, the growth is 31.7%. In the case of `COc1ccc2oc3c(ccc[n+]3C)c(=O)c2c1` it was 109%. For `COc1ccc(-c2nnc(COc3ccc(NS(=O)(=O)c4ccc(OC)cc4)cc3F)o2)cc1`, the growth is 76.6%. To `Nc1nc(-c2ccc(Cl)cc2)cc(-c2cc3ccccc3oc2=O)n1` belongs 125%; to `CN1c2ccccc2C(C)(C)C12C=Cc1cc(O)ccc1O2` (configuration not stated), -30.1% (active).

On to `N#Cc1cnn(-c2nc3c(Cl)cccc3s2)c1N`, for which the growth is 97.7%. To `COc1ccc(-c2cc(C(=O)Nc3ccc(C)cc3)nc3[nH]c(=O)sc23)cc1` belongs 51.8%. With `Cc1c(O)c(O)cc2c3c(oc12)CC(c1ccc2c(c1)OCO2)CC3=O` (configuration not stated), the growth was 73.7%.

The values are drawn from PubChem BioAssay (NCI).
